TDP1 cell noCPT = qHTS for Inhibitors of human tyrosyl-DNA phosphodiesterase 1 (TDP1): qHTS in cells in absence of CPT. DT40 Tdp1-/- hTDP1 cells, no CPT, ATP luminescence, 48 h. Potency, µM (top dose mostly 46.2 µM), usual class: inhibitors. hit rate 15% among 420,000; also: nearly all actives have a fitted effect of over 55% in size
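Compound effects on proliferation are scored in DT40 Tdp1-/-;hTDP1 cells in the absence of CPT. ATP levels (CellTiter-Glo luminescence) are recorded after a ≥48 hr, 37 °C incubation.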
IL-1B inflam inh = blocks inflammasome-driven IL-1 beta release. THP-1 LPS/ATP IL-1B secretion, AlphaLISA, 16 h; hits give low values. activity change, % at 57.5 µM. hit rate 4.7% among 360,000. AID 743279; in the data active = activity change below about -50%; inconclusive = mostly about -30% to -49%
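Secreted IL-1B measured by AlphaLISA bead assay after 16 h compound exposure of THP-1 cells; compounds (final up to 57.5 uM) added 1 h before LPS (250 ng/mL) and ATP (1.25 mM) stimulation; lower signal means less secretion.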
SW480 rereplic = induces DNA re-replication in SW480 colon adenocarcinoma cells; SW480 DNA re-replication, Hoechst DNA content imaging, 48 h; Potency, µM (doses to about 46.1 µM), hits mostly activators; hit rate 1.8% among 340,000; also: nearly all actives have a fitted effect of over 55% in size
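DNA re-replication was detected as more nuclei of elevated Hoechst intensity after 48 hr exposure to compound (23 nL pinned per well of 250 cells).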
TDP1 cell CPT = growth inhibition of DT40 Tdp1-/-;hTDP1 cells with camptothecin (screen for TDP1 inhibitors); chicken DT40 Tdp1-/-;hTDP1 cells + 20 nM CPT, ATP luminescence, 48 h; hit rate 12% among 420,000; Potency, µM (titrated, usually from 46.2 µM), usual class: inhibitors; also: nearly all actives have a fitted effect of over 55% in size
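Chicken DT40 Tdp1-/- cells complemented with human TDP1, 400 cells/well, exposed to compounds plus 20 nM camptothecin for at least 48 h at 37 C; viability read as ATP content by CellTiter-Glo luminescence.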
MCF10A rereplic = induces DNA re-replication in MCF 10a normal breast cells. MCF 10A DNA re-replication, Hoechst nuclear intensity, 48 h. Potency, µM (series often up to 46.1 µM), hits mostly activators. hit rate 2.9% among 350,000; also: nearly all actives have a fitted effect of over 50% in size
Chronic BCR inh = chronic active BCR signaling inhibition; Potency, µM (series often up to 46.1 µM), usual class: inhibitors; hit rate 0.05% among 340,000; ABC-DLBCL IkBa-CBG/CBR reporter, luminescence ratio, 4 h; AID 493014; active = well fitted inhibition curve with a large enough effect in the signal ratio, with a control signal flat, not every such curve was filed as active; inconclusive = small, poorly fitted or top-dose-only effect, or effect the other way, or a change in a side signal; the % refers to the signal ratio
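TMD8 ABC-DLBCL cells carrying doxycycline-inducible green luciferase fused to IkappaBalpha plus unfused red luciferase were exposed to compounds (up to 46 uM) for 4 hrs at 37C. Activity came from the overlap-corrected green/red luminescence ratio.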
Numbers stand for hits; - = inactive; ? = inconclusive; . = not tested or not shown; [ ] = another dose, or the depositor's remark. The list is not random: actives were taken first. Their share in the collection is about 19%. Unless noted, calls follow the shape of the dose curve; as a rule, active = well fitted curve in the direction sought with a large enough effect; inconclusive = small, poorly fitted or top-dose-only effect, or another doubt; inactive = no such curve, though single readings can be large; an effect the other way counts as inactive or inconclusive.

SMILES | TDP1 cell noCPT | IL-1B inflam inh | SW480 rereplic | TDP1 cell CPT | MCF10A rereplic | Chronic BCR inh
CO[C@H]1C[C@@H]2CC[C@@H](C)[C@@](O)(O2)C(=O)C(=O)N2CCCC[C@H]2C(=O)OC([C@H](C)C[C@@H]2CC[C@@H](O)[C@H](OC)C2)CC(=O)[C@H](C)/C=C(\C)[C@@H](O)[C@@H](OC)C(=O)[C@H](C)C[C@H](C)/C=C/C=C/C=C/1C (some centres not stated) | 0.0092µM | . | . | 0.0103µM | . | .
Cc1ccc(C)c(OCCCn2c(-c3ccc(Cl)cc3)nc3ccccc3c2=O)c1 | - | . | . | - | . | .
CC(NC(=S)NC1CCCCC1)c1ccc(C(C)(C)C)cc1 (configuration not stated) | ? | - | - | 9.2µM | 5.8µM | -
COc1ccc2cc3cc(C(=O)NCCN4CCN(Cc5ccccc5)CC4)oc3nc2c1 | 21µM | -67 | - | - | - | -
CC1=NNC(=O)C1CC(=O)N/N=C/c1cccs1 (configuration not stated) | - | - | - | - | - | ?
N#CC(C#N)=NNc1ccc(S(=O)(=O)N2CCCCC2)cc1 | 16µM | - | - | ? | 26µM | ?
Cc1cc(C)cc(-n2cnc3cc(C(=O)NCCc4ccccc4)ccc32)c1 | ? | . | . | ? | . | -
O=C(c1ccc(Br)o1)N1CCN(C23CC4CC(CC(C4)C2)C3)CC1 | ? | - | - | ? | - | .
O=C(O)CCC(=O)N1CCC(n2nnc3cc(C(F)(F)F)ccc32)CC1 | - | - | - | - | - | -
COc1ccc2[nH]c3c(=O)n(CCN4CCOCC4)cnc3c2c1 | - | - | - | - | - | ?
CS(=O)(=O)N(CC(=O)Nc1cc(Cl)ccc1Cl)c1ccccc1 | ? | - | - | ? | - | -
CC(=O)c1ccc(OCC(=O)NC(=O)NC2CCCCC2)cc1 | 16µM | - | - | 23µM | - | -
CCc1nc(SCC(=O)Nc2cc(C)on2)c2c(C)c(C)sc2n1 | - | - | - | - | - | -
Fc1cccc(Cl)c1CSc1nnc(-c2ccncc2)o1 | - | - | - | - | - | -
CC1Cc2ccccc2N1S(=O)(=O)c1cccc(C(=O)NCCCn2ccnc2)c1 (configuration not stated) | ? | - | - | ? | - | -
Cc1cc(C)cc(C(O)c2ncc(-c3ccc(F)cc3)[nH]2)c1 (configuration not stated) | ? | - | . | ? | . | .
Cc1cccc(OCCC(=O)NCC(=O)Nc2cccc(C)c2C)c1 | - | - | - | - | - | -
CCN=c1scc(-c2ccc3c(c2)NC(=O)CO3)n1N=C1CCCC1 | 8.2µM | - | - | ? | ? | -
O=C(N/N=C/c1ccc(-c2ccccc2[N+](=O)[O-])o1)c1cccnc1 | ? | - | - | 16.4µM | - | ?
CCCCN(CCCC)Cc1cc(=O)oc2ccccc12 | ? | - | . | - | . | .
CCOC(=O)c1cc(C)n(CC2CCC(C(=O)Nc3ccc(Cl)cc3)CC2)c1C (configuration not stated) | 12µM | . | . | 18µM | . | .
CC(=O)Nc1sc2c(c1-c1nc3ccccc3s1)CCN(C(C)C)C2 | 2.6µM | -105 | 21µM | 2.3µM | ? | ?
CCOc1ccc(NC(=O)Cn2c(=O)n(Cc3ccc(C(=O)NCc4ccc(C)cc4)cc3)c(=O)c3ccccc32)cc1 | 15µM | . | . | 16µM | . | .
CCOC(=O)c1ccccc1NC(=O)Nc1cc2c(cc1N1CCCCC1)n(C)c(=O)n2C | - | . | . | - | . | .
COc1ccc(CN2CCN(c3ncnc4scc(-c5ccc(F)cc5)c34)CC2)cc1 | 20.6µM | ? | - | 16.4µM | ? | ?
SMILES | TDP1 cell noCPT | IL-1B inflam inh | SW480 rereplic | TDP1 cell CPT | MCF10A rereplic | Chronic BCR inh
COc1ccc2[nH]cc(CCNc3cc(-c4ccccc4OC)ncn3)c2c1 | ? | . | . | 16.4µM | . | .
C/C(CC(=O)Nc1ccc(Cl)cc1C(F)(F)F)=N\NC(N)=S | - | . | ? | - | ? | 11µM
NC(=O)c1ccsc1NC(=O)COC(=O)c1cnccn1 | - | - | - | - | - | -
CC(OC(=O)c1ccccc1Nc1ccc(SC(F)F)cc1)C(N)=O (configuration not stated) | ? | -75 | - | ? | ? | -
COc1ccc(N(C)S(=O)(=O)c2cccc(C(=O)OCC(=O)c3c(N)n(C)c(=O)n(C)c3=O)c2)cc1 | 13µM | - | - | 23µM | - | ?
CCCN1CCc2c(sc(NC(=O)C3CCN(S(=O)(=O)c4cccs4)CC3)c2C(N)=O)C1 | ? | -62.2 | - | ? | - | -
COC(=O)c1ccccc1NC(=O)c1nc(-c2ccc(Cl)cc2)n2c1CCCCC2 | ? | . | . | - | . | .
c1ccc([C@H]2CN3C(=N2)Sc2ccccc23)cc1 | ? | - | ? | 18µM | ? | ?
CCCN(CC)C(CC)C(=O)Nc1c(C)cccc1C (configuration not stated) | - | . | . | - | . | .
O=C(Cn1cnc2c(nnn2Cc2ccc(F)cc2)c1=O)Nc1ccc2c(c1)OCCO2 | - | - | ? | - | 16µM | -
Cc1ccc(NC(=O)COC(=O)C2=NNC(=O)CC2)c(Br)c1 | - | - | - | - | ? | -
O=C(c1ccc(N2CCN(C(=O)c3ccccc3Br)CC2)cc1)c1cccc(F)c1 | 25.9µM | - | - | 16.4µM | ? | -
CCOc1ccc(NC(=O)c2ccc3c(c2)CCN3S(=O)(=O)CC)cc1 | ? | . | . | - | . | .
CCOC(=O)c1ccc(N2CCN(c3cc(Cl)ccc3C)CC2)c(NC(=O)Nc2cccc(OC)c2)c1 | 9.2µM | . | . | 16µM | . | -
COCc1c(C(=O)N2CCCC(C)C2)cnn1-c1nccc(-c2cc(C)sc2C)n1 (configuration not stated) | - | . | . | - | . | .
O=C(C[C@@H]1C/C=C\CCCC(=O)OC[C@@H]2CCCN2C1=O)N[C@@H](CO)Cc1ccccc1 | - | - | - | - | - | -
COc1cccc(NC(=O)C(=O)NCCc2csc(-c3ccc(C(F)(F)F)cc3)n2)c1 | - | . | . | ? | . | .
O=C(Nc1ccc(Oc2cccc(C(F)(F)F)c2)nc1)c1ccccc1 | 13µM | - | - | - | - | -
O=C(c1cccc(F)c1)N1CCN(c2cccc(C(F)(F)F)c2)CC1 | ? | - | - | ? | - | -
COc1cccc(OCc2cc(C(=O)N3CCNC(=O)C3Cc3ccccc3)no2)c1 (configuration not stated) | - | - | - | ? | - | -
C1CNCCNCCCNCCNC1 | . | . | - | . | - | -
COc1ccccc1Nc1nc(-c2ccccc2O)nc2ccccc12 | ? | - | - | ? | - | -
